Data from PubChem BioAssay (NCATS).
“And” between values parts separate entries of the source, which are not always exact repeats. Equal entries are not always repeated. A number with no mark means an inactive call. Results filed as inconclusive are left out. The source made the active and inactive calls. Unless noted, calls come from the whole dose curve; as a rule, active = well fitted curve in the direction sought with a large enough effect; inconclusive = small, poorly fitted or top-dose-only effect, or another doubt; inactive = no such curve, though single readings can be large; an effect the other way counts as inactive or inconclusive.

Columns and labels:
[1] = Cell Viability - HepG2 (AID 433; calls by dose curve;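 note: potency is the fitted concentration of half-maximal effect; cells exposed to compound for 40 hours; potency for ATP loss meaning cytotoxicity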); conditions: qHTS
Method in brief: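 Read-out is luciferase-based quantitation of cellular ATP as a measure of viable HepG2 cells after 40 h treatment at 37 °C. Signal decrease is scaled between DMSO-only and 100 uM tamoxifen controls, with AC50 fitted by the Hill equation.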

[2] = Cellular Toxicity (caspase-3) NIH 3T3 (AID 666); conditions: NIH 3T3 caspase-3 activation, apoptosis/toxicity, 0% DMSO, 100% is 100 µM tamoxifen; series mostly up to 92.2 µM;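 note: caspase signal read after 16 h compound exposure; 0% = DMSO basal and 100% = 100 µM tamoxifen stimulation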
Method in brief: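 Activity: caspase-3/7 induction, NIH 3T3 cells, 16 hr treatment at 37°C, luminescent Caspase-Glo detection; AC50 via Hill equation.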

[3] = Cell Viability - LYMP2-001 (AID 921); conditions: LYMP2-001 lymphoblastoid cell viability; series mostly up to 92.2 µM;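 note: cells exposed to compound for 24 h at 37 °C; nearly all actives have a fitted effect of over 70% in size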; note: potency is the fitted concentration of half-maximal effect
Method in brief: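 Steps: seed 2500 lymphoblastoid cells/well; 5 hr, 37 C; add compound; 24 hr, 37 C; CellTiter-Glo reagent, 30 min room temperature; read luminescence. Concentration-response modeled by Hill equation for AC50.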

[4] = Cell Viability - LYMP1-002 - Assay at 16 hr (AID 948); conditions: LYMP1-002 lymphoblastoid cell viability; series mostly up to 92.2 µM; note: potency is the fitted concentration of half-maximal effect
Method in brief: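 Seed 2500 LYMP1-002 cells per well in complete medium and hold 5 hr at 37 C. Add compound across a concentration series and incubate 16 hr at 37 C. Add CellTiter-Glo, wait 30 min at room temperature, read luminescence.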

[5] = MultiTox-Fluor Cytotoxicity Assay - LYMP1-003 - Dead Cells (AID 961); conditions: LYMP1-003 lymphoblastoid cells, dead-cell protease fluorescence; series mostly up to 92.2 µM; note: nearly all actives have a fitted effect of over 70% in size; note: potency is the fitted concentration of half-maximal effect
Method in brief: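 Human lymphoblastoid LYMP1-003 cells (2500/well) were treated with compounds for 16 hr at 37 C in complete medium. Dead-cell protease release was read by bis-AAF-R110 fluorescence (Ex/Em 485/520). AC50 came from Hill fits, normalized to DMSO and 15 uM tetraoctylammonium bromide.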

[6] = Cell Viability - LYMP1-003 - Assay at 40 hr (AID 964); conditions: LYMP1-003 lymphoblastoid viability; series mostly up to 92.2 µM; note: nearly all actives have a fitted effect of over 60% in size; note: potency is the fitted concentration of half-maximal effect
Method in brief: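 Acute toxicity is scored as a concentration-dependent loss of intracellular ATP in LYMP1-003 cells (2500/well, complete medium) after 40 hr at 37 C, measured by CellTiter-Glo luminescence; AC50 values derive from standard Hill modelling.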

[7] = Cell Viability - LYMP2-009 (AID 968); conditions: LYMP2-009 lymphoblastoid cell viability; series mostly up to 92.2 µM;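 note: cells exposed to compound for 24 h at 37 °C; nearly all actives have a fitted effect of over 55% in size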; note: potency is the fitted concentration of half-maximal effect
[8] = Cell Viability - LYMP2-011 (AID 969); conditions: LYMP2-011 lymphoblastoid cells viability; series mostly up to 92.2 µM; note: nearly all actives have a fitted effect of over 60% in size; note: potency is the fitted concentration of half-maximal effect
Method in brief: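 Cells seeded at 2500 per well rest 5 hr before compound addition, then incubate 24 hr at 37 C. CellTiter-Glo reagent is added for 30 min at room temperature before luminescence detection.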

[9] = Cell Viability - LYMP2-017 (AID 972); conditions: LYMP2-017 lymphoblastoid cell viability; series mostly up to 92.2 µM; note: nearly all actives have a fitted effect of over 55% in size; note: potency is the fitted concentration of half-maximal effect
Method in brief: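 In this qHTS format, lymphoblastoid cells in complete medium receive test compound for a day at 37 C before ATP content is quantified by luciferase luminescence. Reported AC50 figures come from standard Hill-equation curve fitting.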

[10] = Cell Viability - LYMP2-021 (AID 974); conditions: LYMP2-021 lymphoblastoid cells viability; series mostly up to 92.2 µM;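 note: compound exposure lasts 24 hours at 37 °C; nearly all actives have a fitted effect of over 55% in size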; note: potency is the fitted concentration of half-maximal effect
Method in brief: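 In qHTS format, compounds are tested against 2500 lymphoblastoid cells per well for 24 h; viable cell number is inferred from ATP-driven luciferase light, and Hill-equation fitting yields AC50 values.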

[11] = Cell Viability - LYMP2-023 (AID 975); conditions: LYMP2-023 lymphoblastoid cell viability; series mostly up to 92.2 µM; note: nearly all actives have a fitted effect of over 55% in size; note: potency is the fitted concentration of half-maximal effect
Method in brief: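 In this qHTS, ATP-based luciferase luminescence (CellTiter-Glo) is quantified in human lymphoblastoid cells after 24 hr compound treatment at 37 C; tetraoctylammonium bromide serves as positive control. Concentration-response curves are Hill-fitted to give AC50.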

[12] = Cell Viability - LYMP2-025 (AID 976); conditions: LYMP2-025 lymphoblastoid cell viability; series mostly up to 92.2 µM;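 note: cells exposed to compound for 24 h at 37 °C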; note: potency is the fitted concentration of half-maximal effect
Method in brief: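 Luminescent ATP readout after 24 hr treatment of a human lymphoblastoid line (LYMP2-025, 2500 cells/well, 37 C). Reagent developed 30 min at room temperature; AC50 fitted with the Hill equation.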

[13] = Cell Viability - LYMP2-007 (AID 979); conditions: LYMP2-007 lymphoblastoid cell viability; series mostly up to 92.2 µM;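 note: potency is the fitted concentration of half-maximal effect; cells exposed to compound for 24 h before reading; nearly all actives have a fitted effect of over 60% in size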
Method in brief: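 Measured via luciferase-based ATP quantitation: lymphoblastoid cells, 24 hr compound exposure at 37 C, AC50 from Hill fits.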

[14] = Cell Viability - LYMP2-012 (AID 982); conditions: LYMP2-012 lymphoblastoid cell viability qHTS; series mostly up to 92.2 µM; note: potency is the fitted concentration of half-maximal effect
[15] = Cell Viability - LYMP2-020 (AID 986); conditions: series mostly up to 92.2 µM; note: potency is the fitted concentration of half-maximal effect
Method in brief: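 Cells at 2500 per well receive a 24 hr compound exposure at 37 C. Viability is measured as ATP-dependent luciferase luminescence, with AC50 modeled from qHTS concentration-response curves.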

[16] = Cell Viability - LYMP1-002 - Assay at 24 hr (AID 993); conditions: LYMP1-002 lymphoblastoid cells viability; series mostly up to 92.2 µM; note: potency is the fitted concentration of half-maximal effect
Method in brief: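 Viability was judged from intracellular ATP using a luciferase read-out, following a 24-hour compound incubation at 37 C of lymphoblastoid cells seeded at 2500 per well. Concentration-response data were fitted to the Hill equation for AC50.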

[17] = qHTS assay for small molecule disruptors of the mitochondrial membrane potential - 5 hr assay (AID 651755; calls by dose curve; note: % is set by controls: 0 for no effect and ±100 for the full control effect; nearly all actives have a fitted effect of over 40% in size); conditions: JC-1-type ratio dye; series mostly up to 92.2 µM
Method in brief: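 Seed HepG2 overnight, add compound, incubate 5 hr at 37C and 5% CO2, stain 30 min with Mito-MPS, then measure monomer (490/535 nm) and aggregate (540/590 nm) fluorescence.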

[18] = biological target: Peroxisome proliferator-activated receptor alpha (Homo sapiens) (UniProt Q07869); test: qHTS assay for small molecule agonists of the peroxisome proliferator-activated receptor alpha (PPARalpha) signaling pathway (AID 651778); conditions: PathHunter PPARalpha complementation, chemiluminescence, 6 h; max response: active compounds read high; note: % of control where 0% means no effect
Method in brief: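 Cells plated at 2,000/well and held overnight at 37 C, 5% CO2, then compound added by pin tool for 6 hr; after PathHunter detection reagent and 60 min at room temperature, chemiluminescence from enzyme complementation was read.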

[19] = qHTS assay for small molecule agonists of the antioxidant response element (ARE) signaling pathway measured by Nrf2-dependant transcriptional activity (AID 720636; active = well fitted curve in the direction sought with a large enough effect in the repeat runs; an effect the other way counts as inactive or inconclusive; note: potency is the fitted concentration of half-maximal effect;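 for activation: HepG2 cells with an ARE-driven luciferase reporter; % of control where 0% means no effect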); conditions: ARE-luc HepG2, Nrf2 luciferase reporter, 16 h; series mostly up to 92.4 µM
Method in brief: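 Attachment 6 hr at 37 C, then compound versus DMSO vehicle for 16 hr in ARE-luc HepG2 cells (1% dialyzed FBS); luminescence recorded 30 min after ONE-Glo addition at room temperature.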

[20] = Cellular Toxicity (caspase-3) SHSY5Y (AID 657); conditions: SH-SY5Y caspase-3 activation; series mostly up to 91.7 µM;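 note: cells exposed to compound for 16 hours at 37 °C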
Method in brief: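 qHTS, SH-SY5Y, 1500 cells/well, 5 h pre-incubation 37 °C; compound 16 h 37 °C; Caspase-Glo 3/7 1 h RT; luminescence. Norm.: DMSO = 0, 10 uM staurosporine = 100%. Hill fit → AC50.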

Peroxisome proliferator-activated receptor alpha (Homo sapiens), sequence (Q07869 whole entry, looked up): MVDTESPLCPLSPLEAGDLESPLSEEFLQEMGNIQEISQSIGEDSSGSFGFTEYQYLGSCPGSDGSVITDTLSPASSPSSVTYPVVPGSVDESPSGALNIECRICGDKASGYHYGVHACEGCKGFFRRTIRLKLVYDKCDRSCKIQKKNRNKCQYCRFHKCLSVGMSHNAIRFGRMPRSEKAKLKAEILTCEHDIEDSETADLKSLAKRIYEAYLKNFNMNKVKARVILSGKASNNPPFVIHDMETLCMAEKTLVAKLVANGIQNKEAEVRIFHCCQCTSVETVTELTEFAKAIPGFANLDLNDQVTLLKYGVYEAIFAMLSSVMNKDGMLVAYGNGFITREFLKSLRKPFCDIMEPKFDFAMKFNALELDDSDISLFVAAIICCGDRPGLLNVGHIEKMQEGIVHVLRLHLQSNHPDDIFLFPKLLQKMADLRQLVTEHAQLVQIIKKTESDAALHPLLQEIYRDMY

| Compound | Potency [1] | outcome [2] | Potency [3] | Potency [4] | Potency [5] | Potency [6] | Potency [7] | Potency [8] | Potency [9] | Potency [10] | Potency [11] | Potency [12] | Potency [13] | Potency [14] | Potency [15] | Potency [16] | Potency [17] | max response [18] | Potency [19] | Potency [20] |
| --- | --- | --- | --- | --- | --- | --- | --- | --- | --- | --- | --- | --- | --- | --- | --- | --- | --- | --- | --- | --- |
| N#CSCSC#N | 50.3 µM (active) | inactive | 5.01 µM (active) | 31.6 µM (active) | 25.1 µM (active) | 39.8 µM (active) | 5.01 µM (active) | 6.31 µM (active) | 5.01 µM (active) | 5.01 µM (active) | 6.31 µM (active) | 10 µM (active) | 6.31 µM (active) | 5.01 µM (active) | 5.01 µM (active) | 12.6 µM (active) | inactive | -10% and -5.06% | inactive | – |
| COP(=O)(OC)O/C(=C\Cl)c1cc(Cl)c(Cl)cc1Cl | > 92 µM | inactive | inactive | inactive | inactive | inactive | inactive | inactive | – | – | inactive | inactive | – | 50.1 µM (active) | inactive | inactive | – | -3% | – | – |
| CN(C)c1ccc(N=O)cc1 | – | inactive | 0.631 µM (active) | 7.94 µM (active) | 3.98 µM (active) | 3.98 µM (active) | 1 µM (active) | 2 µM (active) | 1 µM (active) | 0.794 µM (active) | 1.26 µM (active) | 2.51 µM (active) | 0.794 µM (active) | 0.631 µM (active) | 1.26 µM (active) | 3.98 µM (active) | – | -3.57% | 26.6 µM (active) | inactive |
| CC(=O)[O-].CC(=O)[O-].O.O.[Cd+2] | – | inactive | – | inactive | – | – | – | – | inactive | 50.1 µM (active) | inactive | inactive | 39.8 µM (active) | – | – | inactive | inactive | -7.81% | 0.841 µM (active) | inactive |
| [Cd+2].[Cl-].[Cl-] | – | inactive | – | – | – | 15.8 µM (active) | – | – | – | – | – | – | 39.8 µM (active) | – | – | – | inactive | -8.85% | 0.841 µM (active) | inactive |
| O=[N+]([O-])C(Br)Br | – | inactive | 7.94 µM (active) | inactive | inactive | inactive | 12.6 µM (active) | 12.6 µM (active) | 7.94 µM (active) | 10 µM (active) | 12.6 µM (active) | 20 µM (active) | 10 µM (active) | 12.6 µM (active) | 12.6 µM (active) | inactive | inactive | -3.58% | – | inactive |
| ClC1=C(Cl)C2(Cl)C3C(Cl)C(Cl)CC3C1(Cl)C2(Cl)Cl (stereo not given) | > 92 µM | inactive | inactive | – | 50.1 µM (active) | – | inactive | inactive | – | inactive | – | inactive | – | inactive | – | inactive | inactive | – | inactive | – |
| C(=NC1CCCCC1)=NC1CCCCC1 | 3.31 µM (active) | inactive | – | inactive | inactive | inactive | – | – | – | – | – | – | – | – | – | inactive | inactive | -9.68% and -4.28% | inactive | inactive |
